From PubChem BioAssay (Tox21) come the findings set out here.

Structures are written as SMILES. Records with an inconclusive call do not appear. Entries that show only a call come without a potency. Values without a mark were called inactive. The source made the active and inactive calls. The call rests on the fitted dose curve.

A short description of this test: p53 small molecule agonists, cell-based qHTS assay: qHTS cell viability counter screen (AID 1963581). Further: nearly all actives have a fitted effect of over 45% in size. To be noted: p53RE-bla HCT-116 viability, ATP luminescence, 16 h; series mostly up to 66 µM; activity change, negative = cytotoxicity: at the top concentration. From the text: National Center for Advancing Translational Sciences [NCATS]
Division of Preclinical Innovation [DPI]
U.S. Environmental Protection Agency [EPA]
National Institutes of Environmental Health Sciences [NIEHS]
National Toxicology Program [NTP]
U.S. Food and Drug Administration [FDA]
p53, a tumor suppressor protein, is activated following cellular insult, including DNA damage and other cellular stresses. The activation of p53 regulates cell fate by inducing DNA repair, cell cycle arrest, apoptosis, or cellular senescence. The activation of p53, therefore, is a good indicator of DNA damage and other cellular stresses. The CellSensor p53RE-bla HCT-116 cell line (Invitrogen) contains a stably integrated beta-lactamase reporter gene under control of the p53 response elements. The activation of the reporter gene under culture conditions can be detected by fluorescence intensity. This cell line was used to screen the Tox21 compound library in a 1536-well plate format and to identify agonists that activate the p53 signaling pathway. The cytotoxicity of the Tox21 compound library against the p53 RE-bla HCT-116 cell line was tested in parallel by measuring the intra cellular ATP content in the same wells.
Tox21 Assay Protocol Summary:
The p53RE-bla cells were dispensed at 4,000 cells/5 ul/well in 1536-well black wall/clear bottom plates using a Multidrop dispenser. After the assay plates were incubated at a 37 C/5% CO2 incubator for 5 hours, 23 nL of compounds dissolved in DMSO, positive controls or DMSO only was transferred to the assay plate by a pin tool. The plates were incubated at 37 C for 16 hours. After 1 uL of LiveBLAzerTM B/G FRET substrate was added using a Flying Reagent Dispenser, the plates were incubated at room temperature for 2 hours, and fluorescence intensity was measured by an Envision plate reader. For cell viability readout that measures cytotoxicity, 4 ul/well of CellTiter-Glo reagent was added into the assay plates using a Flying Reagent Dispenser. After 30 min incubation at room temperature, the luminescence intensity in the plates was measured using a ViewLux plate reader.
A general note: Quantitative high-throughput screening tests each substance at several concentrations.
On to `Cc1cc(N=Nc2ccccc2C)ccc1N`, for which the “activity change, negative = cytotoxicity” value is 18.9%.
Still for that read-out and setting: to `CCOC(=O)c1ccccc1S(=O)(=O)NC(=O)Nc1nc(Cl)cc(OC)n1` belongs 11.3%.
Regarding `C=CCBr`, the “activity change, negative = cytotoxicity” value is 8.9%.
On to `Cc1ccc(N)cc1`, for which the Potency entry was “inactive”.
As for `O=C/C=C/c1ccco1`, the “activity change, negative = cytotoxicity” value is -1.14%.
Regarding `CC(C(=O)c1ccccc1)N(C)C` (stereo not given), the “activity change, negative = cytotoxicity” value is -20.6% [at 30.3 µM].
`CC(C=O)Cc1ccc2c(c1)OCO2` (stereo not given): the “activity change, negative = cytotoxicity” value is -1.75%.
Same read-out and setting: to `ClC1=C(Cl)[C@]2(Cl)[C@@H]3[C@@H](Cl)[C@H](Cl)C[C@@H]3[C@@]1(Cl)C2(Cl)Cl` belongs -4.66%; to `CCCCC(CC)CO[N+](=O)[O-]` (stereo not given), 5.95%.
For the compound `O=c1n(Cl)c(=O)n(Cl)c(=O)n1Cl`, the Potency result was “inactive”.
With `CCN`, the “activity change, negative = cytotoxicity” value was -1.88%.
Regarding `Nc1ccncc1`, the Potency result was “inactive”.
Regarding `O=c1[nH]c2ccccc2c(=O)o1`, the Potency entry is “inactive”.
Same read-out and setting: to `Nc1ncc([N+](=O)[O-])s1` belongs “inactive”.
For the compound `O=C(CBr)c1ccc(O)cc1`, the “activity change, negative = cytotoxicity” value was -8.93%.
Take `CCNc1nc(NC(C)C)nc(SC)n1`: the Potency entry was “inactive”.
Still for that read-out and setting: the same measure for `COc1ccc(N)cc1N`: “inactive”; for `O=C/C(Cl)=C(/Cl)C(=O)O`: “inactive”.
For the compound `Cc1ccc(CCl)cc1`, the “activity change, negative = cytotoxicity” value was -1.24%.
The same measure, in the same setting: the same measure for `CC(C)c1ccc(O)cc1`: 0.003%; for `CC1CN1` (stereo not given): 0.126%.
Take `O=[N+]([O-])c1ccccc1`: the Potency result is “inactive”.
The same measure, in the same setting: to `CCNc1nc(Cl)nc(NCC)n1` belongs “inactive”; to `NNc1ccccc1`, “inactive”.
Same read-out and setting: to `CC(C)(O)C#N` belongs “inactive”; to `CCOP(=S)(OCC)SCSC(C)(C)C`, “inactive”.
`CCOP(=S)(OCC)Oc1ccc2c(C)c(Cl)c(=O)oc2c1`: the Potency entry is “inactive”.
Still for that read-out and setting: the same measure for `ClC(Cl)(Cl)Br`: “inactive”.
Regarding `CNC(=O)Oc1c(C(C)(C)C)cc(C)cc1C(C)(C)C`, the “activity change, negative = cytotoxicity” value was 3.68%.
For the compound `C=C(C#N)CCC#N`, the “activity change, negative = cytotoxicity” value was 23.7%.
In the case of `O=[N+]([O-])c1ccc(Oc2ccc(Cl)cc2Cl)cc1`, the Potency result was “inactive”.
`OCCSSCCO`: the “activity change, negative = cytotoxicity” value was -22.6%.
In the case of `O=C(NCc1cccnc1)Nc1ccc([N+](=O)[O-])cc1`, the “activity change, negative = cytotoxicity” value was 6.4%.
As to `O=C(O)CCl`, the Potency entry is “inactive”.
As for `Cc1ccc(N)cc1Cl`, the “activity change, negative = cytotoxicity” value is 13.1%.
With `Clc1ccccc1Cl`, the Potency result was “inactive”.
Same read-out and setting: the same measure for `C[C@H]1CCCC(=O)CCC/C=C/c2cc(O)cc(O)c2C(=O)O1`: “inactive”.
In the case of `CC(C)OS(C)(=O)=O`, the “activity change, negative = cytotoxicity” value is -1.12%.
In the case of `C=CC(=O)OCCO`, the Potency result is “inactive”.
With `COC(=O)c1ccccc1CS(=O)(=O)NC(=O)Nc1nc(OC)cc(OC)n1`, the “activity change, negative = cytotoxicity” value was 0%.
